Data as given in PubChem BioAssay (Tox21).
Inconclusive results are not listed. A call without a number means that no potency is given here. Active and inactive are the calls of the source. Calls follow the shape of the full dose curve.

How the values were obtained:
[1] = molecular target: Acetylcholinesterase (Homo sapiens) (UniProt P22303); experiment: Acetylcholinesterase (AChE) small molecule antagonists: enzyme-based qHTS assay (AID 1347397); conditions: Potency: AChE enzyme activity inhibition; outcome: AChE enzyme activity inhibition; also: nearly all actives have a fitted effect of over 55% in size; also: potency is read from the fitted curve at half-maximal effect
Acetylcholinesterase (Homo sapiens), sequence (P22303 whole entry, looked up): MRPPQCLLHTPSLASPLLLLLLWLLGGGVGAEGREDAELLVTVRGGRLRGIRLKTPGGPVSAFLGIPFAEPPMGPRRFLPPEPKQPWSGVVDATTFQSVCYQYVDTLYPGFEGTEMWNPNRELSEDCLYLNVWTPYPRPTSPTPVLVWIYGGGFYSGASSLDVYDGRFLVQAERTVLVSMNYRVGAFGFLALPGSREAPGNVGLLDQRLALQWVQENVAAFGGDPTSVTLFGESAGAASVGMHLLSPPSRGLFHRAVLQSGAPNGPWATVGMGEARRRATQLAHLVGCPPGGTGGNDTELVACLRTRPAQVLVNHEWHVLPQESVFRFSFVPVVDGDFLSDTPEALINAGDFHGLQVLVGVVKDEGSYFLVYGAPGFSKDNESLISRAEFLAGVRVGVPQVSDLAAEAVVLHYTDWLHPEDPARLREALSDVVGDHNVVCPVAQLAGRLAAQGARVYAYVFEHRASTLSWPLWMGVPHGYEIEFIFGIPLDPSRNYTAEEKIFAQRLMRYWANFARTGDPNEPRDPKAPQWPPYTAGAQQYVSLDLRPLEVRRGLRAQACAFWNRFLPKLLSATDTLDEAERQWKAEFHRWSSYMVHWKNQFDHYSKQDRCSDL
How it was run: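 Colorimetric DTNB readout of acetylthiocholine hydrolysis, 10 min at room temperature, after 30 min room-temperature exposure of 50 mU/mL recombinant human enzyme to compound; DMSO vehicle control.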

[2] = molecular target: Acetylcholinesterase (Homo sapiens) (UniProt P22303); experiment: Acetylcholinesterase (AChE) small molecule antagonists: fluorescence cell-based qHTS assay (AID 1347398); conditions: Potency: AChE activity; outcome: AChE activity; also: nearly all actives have a fitted effect of over 50% in size; also: potency is read from the fitted curve at half-maximal effect
How it was run: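 Cellular AChE activity read as thiocholine from acetylthiocholine hydrolysis, detected by Thiolite Green fluorescence at 490/520 nm after 40 min at room temperature. Compounds were pre-incubated 30 min at 37 C on adherent SH-SY5Y cells.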

[3] = molecular target: Acetylcholinesterase (Homo sapiens) (UniProt P22303); experiment: Acetylcholinesterase (AChE) small molecule antagonists: enzyme-based qHTS assay with human liver microsomes (AID 1347399); conditions: Potency: qHTS inhibition; outcome: qHTS inhibition; also: nearly all actives have a fitted effect of over 60% in size
How it was run: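 Recombinant human AChE (50 mU/mL in the enzyme mix) and human liver microsomes (0.25 mg/mL final) were preincubated with compound and NADPH (0.25 mg/mL final) for 30 min at 37 C. Acetylthiocholine/DTNB was then added; thiocholine was read colorimetrically after 10 min at room temperature.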

Question: Which Potency [1] does the source give for O=C(OC(=O)c1ccccc1)c1ccccc1 here?
Answer: Its Potency is “inactive”.

Question: What about the Potency [2] of the same compound?
Answer: The Potency was “inactive”.

Question: Which Potency [1] does the source give for CC1=CCC2C(C1)C2(C)C (configuration not stated) here?
Answer: The Potency was “inactive”.

Question: What about the Potency [2] of the same compound?
Answer: Its Potency is “inactive”.

Question: What about the Potency [3] of the same compound?
Answer: The Potency was “inactive”.

Question: With Cc1ccc(S)cc1 as the compound, how does the Potency [1] read?
Answer: The Potency was “inactive”.

Question: And the Potency [2]?
Answer: The Potency was “inactive”.

Question: What about the Potency [3] of the same compound?
Answer: Its Potency is “inactive”.

Question: For O=C(OCC(COC(=O)c1cccnc1)(COC(=O)c1cccnc1)COC(=O)c1cccnc1)c1cccnc1, which Potency [1] is on record?
Answer: Its Potency is “inactive”.

Question: And the Potency [2]?
Answer: Its Potency is “inactive”.

Question: What about the Potency [3] of the same compound?
Answer: Its Potency is “inactive”.

Question: What does the source list for CCCC[N+](C)(CCCC)CCCC?
Answer: Potency [1]: inactive; Potency [2]: inactive; Potency [3]: inactive

Question: With CCOC(=O)C1CC(=O)C(=C(O)C2CC2)C(=O)C1 (configuration not stated) as the compound, how does the Potency [1] read?
Answer: The Potency was “inactive”.

Question: And the Potency [2]?
Answer: The Potency was “inactive”.

Question: CSc1nc(NC2CC2)nc(NC(C)(C)C)n1 was tested. Which Potency [1] did it give?
Answer: The Potency was “inactive”.

Question: And the Potency [2]?
Answer: Its Potency is “inactive”.

Question: And the Potency [3]?
Answer: Its Potency is “inactive”.

Question: For CN(C(=O)C(Cl)Cl)c1ccc(OC(=O)c2ccco2)cc1, which Potency [1] is on record?
Answer: The Potency was “inactive”.

Question: And the Potency [2]?
Answer: Its Potency is “inactive”.

Question: And the Potency [3]?
Answer: Its Potency is “inactive”.

Question: CC(C)CCCC(C)NCCC(C)C (configuration not stated) was tested. Which Potency [1] did it give?
Answer: The Potency was “inactive”.

Question: And the Potency [2]?
Answer: The Potency was “inactive”.

Question: What about the Potency [3] of the same compound?
Answer: The Potency was “inactive”.

Question: What does the source list for CC(C)(C)OC(=O)c1ccc(O)cc1?
Answer: Potency [1]: inactive; Potency [2]: inactive

Question: Which results are given for CC(=O)OCCC(C)CC(C)(C)C (configuration not stated)?
Answer: Potency [1]: inactive; Potency [2]: inactive

Question: Which results are given for CCN1CCCC1CNC(=O)c1cc(S(=O)(=O)CC)c(N)cc1OC (configuration not stated)?
Answer: Potency [1]: 15.5 µM (active); Potency [2]: 13.8 µM (active)

Question: Which results are given for CC(=O)OC(C)C[N+](C)(C)C (configuration not stated)?
Answer: Potency [1]: inactive; Potency [2]: inactive

Question: For SCCSCCS, which Potency [1] is on record?
Answer: Its Potency is “inactive”.

Question: And the Potency [2]?
Answer: Its Potency is “inactive”.

Question: What about the Potency [3] of the same compound?
Answer: Its Potency is “inactive”.

Question: Which Potency [1] does the source give for Cc1[nH]c(=O)c(C#N)cc1-c1ccncc1 here?
Answer: The Potency was “inactive”.

Question: What about the Potency [2] of the same compound?
Answer: Its Potency is “inactive”.

Question: Cc1nccn1CC1CCc2c(c3ccccc3n2C)C1=O (configuration not stated) was tested. Which Potency [1] did it give?
Answer: The Potency was “inactive”.

Question: And the Potency [2]?
Answer: Its Potency is 15.5 µM (active).

Question: And the Potency [3]?
Answer: The Potency was “inactive”.

Question: How did the Potency [1] turn out when CCN1CCC[C@H]1CNC(=O)c1cc(S(N)(=O)=O)ccc1OC was run?
Answer: Its Potency is “inactive”.

Question: What about the Potency [2] of the same compound?
Answer: The Potency was “inactive”.

Question: What about the Potency [3] of the same compound?
Answer: The Potency was “inactive”.

Question: With COc1ccc(-c2cc(=O)c3c(O)cc(O[C@@H]4O[C@H](CO[C@@H]5O[C@@H](C)[C@H](O)[C@@H](O)[C@H]5O)[C@@H](O)[C@H](O)[C@H]4O)cc3o2)cc1O as the compound, how does the Potency [1] read?
Answer: The Potency was “inactive”.

Question: And the Potency [2]?
Answer: The Potency was “inactive”.

Question: And the Potency [3]?
Answer: Its Potency is “inactive”.
